Among all 69,000 compounds or so, about 8,600 (12%) showed an effect of 50% or more. For the sample, strong results were picked, then their nearest neighbours and some compounds at random.

For the test, the system named is Plasmodium berghei. Kind of test: Screen against P. berghei liver stage (PbLuc), transformed with Luciferase, at 10uM. Format: functional, HepG2. The settings on record: tested at 10 uM.
On to `Cc1ccc(Oc2ncccc2CNC(=O)NC2CCCCC2)cn1`, for which the INHIBITION is recorded as 19.4%. Consider `O=C(c1ccc(Br)s1)N1CCN(Cc2ccc(OC(F)(F)F)cc2)CC1`, for which the INHIBITION was 79%. In the case of `O=C(N1CCOCC1)N1C[C@@H]2CC[C@H]1CN(C1Cc3ccccc3C1)C2`, the INHIBITION was -43.5%. Under `Cn1cc(N2CC3(CCN(Cc4cccnc4)CC3)OCC2=O)cn1` stands 22.9%; under `O=C(COc1ccccc1)N1CCC[C@]2(C[C@@H](OCC3CC3)CO2)C1`, 27.6%; under `CCCC(=O)N1CCN(CC(O)COCC)CC1` (centres undefined), -2.53%.

As to `O=C(c1ccccn1)N1CCC(Cc2cnc3[nH]ccc3c2)CC1`, the INHIBITION was found to be -12.2%. As for `COc1cccc(N2CCC(CNCc3cccc(C#N)c3)C2)c1` (centres undefined), the INHIBITION is 26.4%. With `COC(=O)c1cccc(S(=O)(=O)NCc2cccnc2N(C)C)c1` the figure was 13.3%; with `COCC(=O)NC1CC2(CCN(Cc3ccco3)CC2)c2ccccc21` (centres undefined), 32.4%. As to `CC(NC1(CNC(=O)OC(C)(C)C)CCOCC1)c1ccccc1` (centres undefined), the INHIBITION was 36.6%. With `CCOCCCNC(=O)N(C)Cc1ccc(SC)c(OC)c1` the figure was 12.6%; with `Cn1cccc1C(=O)N[C@@H]1CN(CC2CC2)[C@@H]2COC[C@@H]21`, 0.547%; with `COCc1cnc2n1CCN(C(=O)c1cnc3ccccc3c1)C2C` (centres undefined), 11.3%.

With `CO[C@@H]1CCN(c2nnc(C)s2)C[C@@H]1Cc1cccc(C)c1`, the INHIBITION was 2.41%.

`c1cncc(CN2CCn3cc(Cn4cccn4)nc3C2)c1`: the INHIBITION was 31.7%. For `CC(C)(C)n1ncc(NCC(O)c2ccccc2C(F)(F)F)c(Cl)c1=O` (centres undefined), the INHIBITION is 82.2%. As for `Cc1nccn1C1CCCN(C(=O)c2cc3c(F)cccc3[nH]2)C1` (centres undefined), the INHIBITION was 42%.

As for `O=C(O)CCCC(=O)Nc1cnn(COc2ccc(F)cc2Cl)c1`, the INHIBITION is reported as 4.52%.

On to `CCC(=O)N1CCC2(CC1)COc1ccccc1S(=O)(=O)N(C)C2`, for which the INHIBITION is on record as -0.182%.

With `CCOC(=O)C1CC2(CCCC2)N2CCC(=O)N12` (centres undefined), the INHIBITION was found to be 0.284%. Under `COCCC1COC2(CCN(C(=O)c3ccncc3)CC2)C1` (centres undefined) stands 74.2%; under `CCc1nc2c(s1)C(N(C)C(=O)c1cc[nH]n1)CCC2` (centres undefined), 28.6%; under `Cn1cc(N2C(=O)CC[C@@H]3[C@H]2CCN3C(=O)c2cscn2)cn1`, 52%. On to `Cc1cccc(CN2C(=O)CCC23CCN(Cc2nccn2C)CC3)n1`, for which the INHIBITION amounted to 37.2%. For the compound `COc1ccc(NC(C)C(=O)N2CCCC2)cn1` (centres undefined), the INHIBITION was 78.2%.

With `COC(=O)NCC(=O)N1CCc2cc(Cl)cc(Cl)c2C1`, the INHIBITION is -10.9%. For the compound `Cn1ccc(-c2cc(C(=O)N3CCC(C(N)=O)CC3)c3ccccn23)n1`, the INHIBITION is listed as -23.1%. Under `CCN(CC1CCOC1)C(=O)c1ccn(-c2ccc(OC)cc2)n1` (centres undefined) stands -2.48%; under `Cc1ccc(NS(=O)(=O)c2ccc(C#N)cc2)c(CN(C)C)c1`, -33.5%; under `CC(C)(C)OCC1CN(Cc2cccs2)S(=O)(=O)c2cnccc2O1` (centres undefined), 10.9%. As for `CN(Cc1cccc(OC(F)(F)F)c1)C(=O)c1ccncc1F`, the INHIBITION is 39.4%. For `Cc1ncsc1C(=O)NCCn1nc(C2CCNC2)c2cccnc21` (centres undefined), the INHIBITION was determined as 38.7%.

For `FC(F)(F)COCCN1CCc2cncnc2C1`, the INHIBITION is given as 64%.

As for `C[C@@H]1CN(c2nc3c(cc2C(N)=O)CCC3)CC[C@@]1(O)C1CCC1`, the INHIBITION stood at -2.93%. With `O=C1CC(C(=O)NCc2ccccc2Oc2ccccc2F)CCN1` (centres undefined) the figure was 8.38%. With `Cn1cncc1-c1nnc([C@H]2CCN(CC3CCCCC3)C2)o1` the figure was -17.1%; with `COCCc1ncc(CNC2(c3ccc(Cl)cc3Cl)CC2)cn1`, 34%; with `CN(C)C(=O)CN1C[C@H]2CCN(C(=O)c3ccccc3)CC[C@H]2S1(=O)=O`, 44.2%. Take `CS(=O)(=O)c1cccc(C(=O)NCC2(c3ccccc3)CC2)c1`: the INHIBITION turned out to be 86.8%.

Take `COC(=O)c1ccc(S(=O)(=O)NC2CNC(=O)C2)cc1` (centres undefined): the INHIBITION came out at 60.6%. Under `CN(CC1COc2ccccc2O1)C(=O)C1=NN(C)C(=O)CC1` (centres undefined) stands 25.7%. Consider `Cc1nn(CC(C)C)c(N(C)C)c1CNCc1cccnc1N(C)C`, for which the INHIBITION was 43.7%. Under `Cc1cccc(Oc2ccccc2CNC(=O)C2CCNC(=O)C2)c1` (centres undefined) stands -33.7%. For the compound `CCC1=N[C@@]2(CC[C@@H]3CN(Cc4cccc(Cl)c4)C[C@@H]32)C(=O)N1C`, the INHIBITION was 30.3%. Under `Cc1ncsc1CN(Cc1ccccc1)Cc1ccncc1` stands 12.1%; under `CC(NCc1ccc(F)cc1)c1ccc(S(C)(=O)=O)cc1` (centres undefined), 25.5%; under `OCC1CCC2(CC1)CN(Cc1ccsc1)Cc1ccccc1O2` (centres undefined), 51.5%. Under `Cc1cnn(CC(=O)N2CCCN(Cc3cnn(C(C)C)c3)CC2)c1` stands 33.7%; under `O=C(c1ccc(F)cc1)N1CCC2(CC1)CC(N1CCOCC1)C2`, -24.5%. Turning to `Cc1ncc(C(=O)NCCNc2ncccc2C#N)s1`, the INHIBITION is reported as -0.113%. Turning to `Nc1nc(C(=O)NCC2CCC3(CCNCC3)CO2)cs1` (centres undefined), the INHIBITION is 55.6%.

With `Cc1cc(N2CCN(Cc3ccccc3)CC(O)C2)cc(C)n1` (centres undefined), the INHIBITION amounted to 36.8%. Under `Cc1nc(C2CCCN(C(=O)c3scnc3C)C2)no1` (centres undefined) stands 18.1%.
